This note sets out measurements from PubChem BioAssay AID743286 (National Center for Advancing Translational Sciences (NCATS), 2014).

Structures are written as SMILES. The campaign covered roughly 1,100 compounds. About 340 (31%) were called active. Roughly 40% stayed inconclusive and do not appear here. The call rests on the fitted dose curve; in most records, active means well fitted inhibition curve with a large enough effect; inconclusive means small, poorly fitted or top-dose-only effect; inactive means flat fitted curve, though single readings scatter. A selection follows. A call without a number means that no potency is given here.
Potency means the concentration at half of the fitted maximal effect.

Sequence of Phosphatidylinositol 5-phosphate 4-kinase type-2 alpha (Homo sapiens) (P48426 whole entry, looked up): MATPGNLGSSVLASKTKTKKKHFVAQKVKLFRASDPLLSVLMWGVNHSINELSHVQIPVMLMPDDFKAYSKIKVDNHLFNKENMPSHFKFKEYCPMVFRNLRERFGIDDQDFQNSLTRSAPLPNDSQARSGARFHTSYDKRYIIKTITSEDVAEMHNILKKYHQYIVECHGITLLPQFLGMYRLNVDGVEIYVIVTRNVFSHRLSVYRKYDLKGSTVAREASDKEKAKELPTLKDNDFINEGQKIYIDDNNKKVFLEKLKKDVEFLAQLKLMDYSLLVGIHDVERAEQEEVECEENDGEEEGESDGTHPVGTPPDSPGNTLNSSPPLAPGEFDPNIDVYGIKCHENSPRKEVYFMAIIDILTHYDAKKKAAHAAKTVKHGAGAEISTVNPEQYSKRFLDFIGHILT

The test concerns the target Phosphatidylinositol 5-phosphate 4-kinase type-2 alpha (Homo sapiens) (UniProt P48426). The experiment in a line: qHTS for Inhibitors of PI5P4K: Confirmation in Primary Assay. Further: nearly all actives have a fitted effect of over 65% in size. The following applies: PI5P4Kalpha enzyme, ADP-Glo luminescence, 60 min; series mostly up to 76.9 µM. In outline: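 Hits from a qHTS screen were retested in the same PI5P4Kα ADP-Glo format: 5 microM ATP, HEPES pH 7.4 buffer with CHAPS and EGTA, 60 min room-temperature reaction, single end-point luminescence read.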
(In general: In qHTS, concentration-response curves come from the screen itself.)
Take `COc1ccccc1NC(=O)Cc1nnc(SCC(=O)Nc2ccccc2F)n1C`: the Potency entry was “inactive”. As for `CC(NC(=O)c1ccnn1C)C1CCCO1` (stereo not drawn), the entry is “inactive”; as for `Cn1nnc2cc(C(=O)NC3CC3)ccc21`, “inactive”; as for `COc1cc(=O)[nH]c(=O)n1C(=O)Cc1ccccc1`, “inactive”. As for `COc1ccc(-c2cc(C(=O)Nc3ccccc3O)c3ccccc3n2)cc1`, the entry is “inactive”; as for `CCOc1ccc(Cl)cc1S(=O)(=O)n1cnc2ccccc21`, “inactive”. For `O=C(CC1C(=O)NCCN1CC1CCCCC1)NCc1cc(F)ccc1F` (stereo not drawn), the Potency entry was “inactive”.

Turning to `Cc1ccc(NCC(=O)Nc2ccc(Br)cc2)cc1C`, the Potency entry was “inactive”. To `O=C(Cc1ccc(S(=O)(=O)N2CCOCC2)s1)Nc1nc2c(s1)CCCC2` belongs 14.1 µM (active); to `Cc1cccc(C)c1NC(=O)C(c1ccc(C(F)(F)F)cc1)n1c(=O)c(-c2ccco2)nc2ccccc21` (stereo not drawn), “inactive”; to `COc1ccc(OC)c(NC(=O)COC(=O)c2cc3c(s2)CCC3)c1`, 12.6 µM (active). To `COc1ccc(N2CCN(C(=O)c3[nH]c(C(F)(F)F)nc3-c3ccccc3)CC2)cc1` belongs “inactive”; to `CC(C)Sc1nc(N2CCOCC2)c2c(c1C#N)CC(C)(C)N(C)C2`, “inactive”. As for `COc1ccc(C(=O)NC(CCSC)C(=O)N2CCCCCC2)cc1` (stereo not drawn), the entry is “inactive”; as for `CC(=O)c1ccc(NC(=O)c2noc3c2CCC3)cc1`, 35.5 µM (active). For `O=C(Nc1ccccc1Cl)c1ccc2nccnc2c1`, the Potency result was “inactive”. As for `COC(=O)CCC(=O)OC1(C)C(=O)C2=CN(CC3CC3)C(c3ccc(OC)cc3)=CC2=C(Br)C1=O` (stereo not drawn), the entry is “inactive”; as for `c1ccc(-c2cc3nc(NCC4CC4)nc(NCC4CCCCC4)c3s2)cc1`, 20 µM (active). `COc1ccc(CC(=O)NCC(=O)NC(Cc2ccccc2)C(=O)O)cc1` (stereo not drawn): the Potency result is “inactive”. To `CCOc1ccccc1N1CSC2=C(C#N)C(c3c(OC)ccc4ccccc34)CC(=O)N2C1` (stereo not drawn) belongs 20 µM (active). To `O=C(NCc1ccco1)c1c2c(nc3ccccc13)CCC2` belongs 10 µM (active). On to `COc1ccc(S(=O)(=O)/N=C2\C=C(NS(=O)(=O)c3ccccc3)C(=O)c3ccccc32)cc1`, for which the Potency was 31.6 µM (active). For the compound `O=c1c2ccccc2[nH]c2ccc(O)cc12`, the Potency is 20 µM (active).

As for `COc1ccccc1N(CC(=O)N1CCC(C(N)=O)CC1)S(=O)(=O)c1ccccc1`, the Potency entry is “inactive”. To `Cc1ccc(C(CCN(Cc2ccccc2)C(=O)c2ccco2)c2ccco2)cc1` (stereo not drawn) belongs 14.1 µM (active); to `CC(=O)NC(c1cccs1)c1cc([N+](=O)[O-])c2cccnc2c1O` (stereo not drawn), 12.6 µM (active). As for `COc1ccc(CCNC(=O)C2CC(c3cccc(F)c3)=NO2)cc1` (stereo not drawn), the entry is “inactive”. As for `O=C(OCC(=O)N1N=C(c2ccc(Cl)cc2)CC1c1ccco1)c1cccnc1` (stereo not drawn), the entry is “inactive”; as for `COCCN(CC(=O)NCC1CCCO1)C(=O)CCC(=O)Nc1ccccn1` (stereo not drawn), “inactive”; as for `CCn1nc(CC(=O)Nc2nnc(CC(=O)N3CCOCC3)s2)c2ccccc2c1=O`, “inactive”.

In the case of `Cc1ccc(S(=O)c2ccc(NC(=O)C3CC3)cc2C#N)cc1` (stereo not drawn), the Potency entry is “inactive”.

As to `O=C(O)C1CSC(c2coc3ccccc3c2=O)N1` (stereo not drawn), the Potency entry is “inactive”. For `Cc1ccc(NC(=O)c2cccc(C(=O)Nc3ccc(C)cc3C(=O)O)c2)c(C(=O)O)c1`, the Potency is 8.91 µM (active). To `COc1ccc(S(=O)(=O)N2CCN(C(=O)C3COc4ccccc4O3)CC2)cc1` (stereo not drawn) belongs 10 µM (active); to `Nc1sc2c(c1C(=O)c1ccccc1)CCCC2`, “inactive”. Regarding `COc1ccccc1Nc1ccc2c(O)cc(S(=O)(=O)O)cc2c1`, the Potency is 3.16 µM (active). To `COc1ccc(Cl)cc1C(Nc1cccnc1)c1ccc2cccnc2c1O` (stereo not drawn) belongs 12.6 µM (active); to `COc1ccc(CCNC(=O)c2cc(-c3ccco3)nc3ccccc23)cc1`, 15.8 µM (active); to `COCCNC(=O)C(c1ccc(Cl)cc1)N(Cc1ccco1)C(=O)CCC(=O)Nc1ccccn1` (stereo not drawn), “inactive”.

For the compound `CCn1c(CC(=O)Nc2ccccc2F)nnc1SCC(=O)NC1CCCCC1`, the Potency entry is “inactive”. As for `Cc1cc(Oc2ccc(C#N)cc2)nc(NCc2ccccc2)n1`, the entry is “inactive”; as for `NC(=O)c1c(NC(=O)c2ccccc2)sc2c1CCC2`, 25.1 µM (active); as for `NS(=O)(=O)c1cc(C(=O)NC2CCSc3ccccc32)ccc1Cl` (stereo not drawn), 0.891 µM (active). As for `COc1cccc(NS(=O)(=O)c2ccc3c(c2)C2C=CCC2C(c2ccc(C(=O)O)cc2)N3)c1` (stereo not drawn), the Potency was 31.6 µM (active).

For the compound `Fc1cccc(Cc2c(-c3ccco3)nc3ccc(Cl)cn23)c1`, the Potency entry was “inactive”. To `COCCN(C(=O)COC(=O)c1cc2c(s1)CCC2)c1c(N)n(Cc2ccccc2)c(=O)[nH]c1=O` belongs 3.16 µM (active).

In the case of `Cc1cc2nc(-c3ccco3)c(Cc3cccc(F)c3)n2c(C)c1Br`, the Potency was 6.31 µM (active). As for `COC(=O)c1ccc2c(c1)/C(=C/c1cc(Br)c(O)c(Br)c1)C(=O)N2`, the figure is 0.823 µM (active); as for `Nc1c(C(=O)O)cnc2c(-c3ccc(Cl)cc3)cnn12`, 6.31 µM (active); as for `Cc1cc(C(=O)OCC(=O)Nc2cc(S(=O)(=O)N3CCOCC3)ccc2Cl)c(C)o1`, “inactive”. To `O=C(Cn1cnc2scc(-c3cccc([N+](=O)[O-])c3)c2c1=O)NCc1ccco1` belongs 11.2 µM (active); to `O=C(Nc1cccc(S(=O)(=O)NC2=NCCCCC2)c1)c1cc(-c2ccco2)nc2ccccc12`, 2.82 µM (active). To `COc1cc2nc(Nc3ccc(C)c(Cl)c3)nc(N)c2cc1OC` belongs 15.8 µM (active); to `CCc1nnc(NC(=O)c2ccc(S(C)(=O)=O)cc2)s1`, “inactive”.

In the case of `COc1ccc2nc(SCC(=O)N3CCN(c4ccc(F)cc4)CC3)c(C#N)cc2c1`, the Potency result is “inactive”. As for `CS(=O)(=O)c1ccc(C(=O)Nc2nc(-c3ccco3)c(-c3ccco3)s2)cc1`, the entry is “inactive”; as for `O=C(NCc1ccccc1)C(c1ccccc1)n1c(=O)c(-c2ccco2)nc2ccccc21` (stereo not drawn), “inactive”. For the compound `Cc1ccc(-c2csc(NS(=O)(=O)c3cccc(F)c3)n2)o1`, the Potency was 11.2 µM (active). To `C[C@H](NC(=O)c1nc[nH]c1C(=O)N[C@@H](C)C(=O)OC(C)(C)C)C(=O)OC(C)(C)C` belongs “inactive”; to `O=C(Cc1cccs1)N(CC1CCCO1)C1(C(=O)NC2CCCCC2)CCCCC1` (stereo not drawn), “inactive”. As for `Nc1nc(Nc2ccccc2F)sc1C(=O)c1ccccc1`, the figure is 14.1 µM (active); as for `CC(C)C(=O)Nc1nnc(NC(=S)Nc2ccccc2)s1`, 20 µM (active). As for `COc1ccccc1N1CCN(C(=O)c2ccc(C(C)(C)C)cc2)CC1`, the entry is “inactive”.
